The text below walks through data of the OligoGym collection.
Note: reference of the scale not given here.

One assay concerns the target PEG10. Put plainly: pooled miR-30 sensor sort-seq; sequence = guide strand. As to conditions: shRNA.
Sequence TAGTTGTGCATCAGGTAGTGGG came in with a sensor-assay potency score (higher = more potent) of -0.718.
For the sequence TGTCAGCGTAGTGACCTCCTGT, the sensor-assay potency score (higher = more potent) is -0.0667.
Consider TTCCACTTGCTCTCGAAGGGTG, for which the sensor-assay potency score (higher = more potent) was -0.417.
TGCAATGTGAGGCAACACCAGC had a sensor-assay potency score (higher = more potent) of -1.84.
Sequence TCTTTCTTTTTCTTCCTGCGTC yielded a sensor-assay potency score (higher = more potent) of -0.141.
TTGATCTCTTCAGAGAGCTCGT came in with a sensor-assay potency score (higher = more potent) of 0.178.
For TCAACTGAGAAATCCCTGGTGC, the sensor-assay potency score (higher = more potent) is 0.598.
In the case of TTAAGTTGTTGATCTCTTCAGA, the sensor-assay potency score (higher = more potent) was -0.104.

For the next assay, the target named is PEG3. The assay is described as above. As to conditions: shRNA.
Turning to TTATCATCTGACATTCTGGGGA, the sensor-assay potency score (higher = more potent) came to 0.23.
In turn, TTCTTCTACCTGAATCTCTTGA came in with a sensor-assay potency score (higher = more potent) of 0.127.
Same read-out and setting: with TTGATCTTCACCTTCTTCTGGG the figure was 0.701; with ATAACCTCTAGCATGAATCTTC, -0.113; with TTGATCGTGAATCGAGCCCTTC, -0.255.
With TTCAATGAAATGTCCTTCCAGT, the sensor-assay potency score (higher = more potent) is 0.297.
On to TAATCTCTCTGATACTCGCTGA, for which the sensor-assay potency score (higher = more potent) is -0.226.
The sequence TTCACTGACAGCCACACTGTGG returned a sensor-assay potency score (higher = more potent) of -0.755.
The sequence TTATAGTATGACTCTTCTGAGA returned a sensor-assay potency score (higher = more potent) of -1.1.
TTTGTCATCAGGGTCATCCTTC had a sensor-assay potency score (higher = more potent) of 0.301.
TTGTGTTGAGGTCTTCGCTGGT returned a sensor-assay potency score (higher = more potent) of 0.119.
Take TTTCTTTTTAGCACGAGCCTTC: the sensor-assay potency score (higher = more potent) was -0.635.

For the next assay, the target named is PELI3. The assay is described as above. The settings on record: shRNA.
For the sequence AAGTCAATCATGTTCTCTGTGG, the sensor-assay potency score (higher = more potent) was -0.484.
Consider TGGAACATGTCTGTGTCGCTAT, for which the sensor-assay potency score (higher = more potent) was 0.131.
ATCATGTTCTCTGTGGAGCGGC: the sensor-assay potency score (higher = more potent) was -0.826.
With TATCATGTGTATACTCCACTAT, the sensor-assay potency score (higher = more potent) is -0.135.
For TCAATCATGTTCTCTGTGGAGC, the sensor-assay potency score (higher = more potent) is -0.446.
As for TGTATACTCCACTATGACCGAG, the sensor-assay potency score (higher = more potent) was -0.429.
Sequence TACACATTCCCACAGACCGAGA came in with a sensor-assay potency score (higher = more potent) of -1.66.
The same measure, in the same setting: the value for ATTGGTGGTCAGTCCATCCATC was -0.798; that for ATCATGTGTATACTCCACTATG was -1.35; that for TTGCTAGAGGCATCGAAGCCAG was -0.912.
TCTGTGTCGCTATCATGTGTAT registered a sensor-assay potency score (higher = more potent) of -0.903.
Sequence TGTCTGTGTCGCTATCATGTGT returned a sensor-assay potency score (higher = more potent) of -0.284.

The next assay addresses PEX11G. The description is as above. The settings on record: shRNA.
The sequence AAGAGTCGCAAGATGGTCCTGC gave a sensor-assay potency score (higher = more potent) of 0.55.
Same read-out and setting: with TTGCTTAGTGTAGACAAACATG the figure was -1.38.
Take TAGTGTAGACAAACATGGCCAG: the sensor-assay potency score (higher = more potent) is -0.684.
Consider TTCCCTAGGACGGAGACACAGC, for which the sensor-assay potency score (higher = more potent) is -1.05.
The sequence AACCAGAACTCCACCAACCAGC yielded a sensor-assay potency score (higher = more potent) of -1.17.
TGGACACCACCAACAGACGTGT displayed a sensor-assay potency score (higher = more potent) of -1.09.
As to TTCAGCAGCATCCACAGGGACC, the sensor-assay potency score (higher = more potent) was -1.68.
On the same count and under the same terms, with TTGGGTGGACACCACCAACAGA the figure was -1.13.
